# From PubChem
# NPC1 prom act: activators of NPC1 promoter | Huh7 NPC1 promoter luciferase reporter, 24 h | Potency, µM (series often up to 9.22 µM), without a hit: at the top dose activation, most hits filed as activators | hit rate 2.4% among 320,000 | AID 485313; also: % of control where 0% means no effect; nearly all actives have a fitted effect of over 60% in size
#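 Stably transfected Huh7 (NPC1 promoter→luciferase), 1500 cells/well in Opti-MEM + 10% FBS, 2 h settle, then compound 24 h at 37 °C. Luminescence after 10 min with Amplite reagent.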
# SMN2 splice enh: SMN2 splice variant enhancement; HEK293 SMN2-luciferase splicing reporter, luminescence, 30-36 h; Potency, µM (titrated, usually from 46.1 µM), without a hit: at the highest dose activity change, positive = activation, usual class: activators; hit rate 2.8% among 210,000; also: % of control where 0% means no effect; nearly all actives have a fitted effect of over 55% in size
#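 HEK293 cells carry an SMN2 minigene-luciferase reporter in which exon 7 inclusion puts luciferase in frame. Cells were seeded at 2000 cells/well, attached for 10-12 hours, then exposed to compounds for 30-36 hours at 37C before ONE-Glo luminescence.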
# FLuc counter: inhibits or activates purified firefly luciferase, miR-21 counter-screen; Potency, µM (highest dose often 57.5 µM), inactives show at the top dose activity change, negative = inhibition, actives largely listed as inhibitors; P08659; AID 588342; hit rate 6.9% among 360,000; purified FLuc, Km substrates, luminescence inhibition;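 also: plate controls were vehicle for no effect and reference inhibitor for full effect; nearly all actives have a fitted effect of over 55% in size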
# Target sequence (P08659 whole entry, looked up): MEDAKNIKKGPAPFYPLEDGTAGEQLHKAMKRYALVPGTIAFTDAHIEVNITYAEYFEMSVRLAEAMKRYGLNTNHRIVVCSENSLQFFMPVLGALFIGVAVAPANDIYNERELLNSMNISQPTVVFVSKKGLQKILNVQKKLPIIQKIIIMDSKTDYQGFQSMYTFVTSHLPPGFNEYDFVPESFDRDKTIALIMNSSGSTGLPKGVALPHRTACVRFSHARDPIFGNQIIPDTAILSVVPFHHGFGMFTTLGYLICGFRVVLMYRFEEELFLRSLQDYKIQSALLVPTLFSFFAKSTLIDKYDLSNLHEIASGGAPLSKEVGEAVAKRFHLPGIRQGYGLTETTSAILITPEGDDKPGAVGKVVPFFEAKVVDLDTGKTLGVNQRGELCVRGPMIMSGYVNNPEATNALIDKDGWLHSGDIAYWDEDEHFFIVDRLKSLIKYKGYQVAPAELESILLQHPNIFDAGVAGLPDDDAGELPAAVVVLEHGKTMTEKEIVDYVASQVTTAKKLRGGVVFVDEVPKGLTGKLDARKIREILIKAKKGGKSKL
#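 Biochemical qHTS of compounds, final roughly 60 µM downward over six points, against 10 nM purified firefly luciferase using Km concentrations of substrates (10 uM D-luciferin, 10 uM ATP) in Tris acetate pH 7.5 buffer; luminescence output.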
# Rab9 prom act: Rab9 promoter activation | Potency, µM (highest dose often 9.22 µM), inactives show top-dose activation, negative = inhibition, hits mostly activators | hit rate 2.8% among 320,000 | Huh7 Rab9 promoter-luciferase reporter, luminescence, 24 h; also: % of control where 0% means no effect; nearly all actives have a fitted effect of over 60% in size
#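 Stable Rab9-luc Huh7, 1500 cells/well, 2 h settle; cmpd in DMSO, 24 h, 37 °C/5% CO2; luciferase reagent 10 min RT; luminescence.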
# ELG1 genotoxic: induces genotoxicity in HEK293T cells with luciferase-tagged ELG1; AID 504466; Potency, µM (series often up to 46 µM), for the others: at the highest dose activity change, positive = activation, most hits filed as activators; hit rate 1.3% among 330,000; HEK293T ELG1-luciferase reporter, luminescence, 16 h; also: % of control where 0% means no effect; nearly all actives have a fitted effect of over 60% in size
#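 DMSO vehicle served as control against compound-treated ELG1-luciferase HEK293T cells; exposure lasted 16 hr at 37 °C and 5% CO2, followed by ONE-Glo luminescence detection after 30 min.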
# Numbers without * were called inactive; ? = inconclusive; . = no result shown; [ ] = dose if it differs, or a comment. Sampled rows, rich in hits. Any-hit rate of the full collection: about 7.5%. Calls follow the shape of the dose curve; as a rule, active = well fitted curve in the direction sought with a large enough effect; inconclusive = small, poorly fitted or top-dose-only effect, or another doubt; inactive = no such curve, though single readings can be large; an effect the other way counts as inactive or inconclusive. Potency is read from the fitted curve at half-maximal effect.
SMILES,NPC1 prom act,SMN2 splice enh,FLuc counter,Rab9 prom act,ELG1 genotoxic
Cc1ccc(Nc2c(-c3ccc(N4CCOCC4)cc3)nc3ncccn23)c(C)c1,-0.2%,1.0%,19µM*,-3.5%,-1.8%
Cc1ccccc1N/N=C/c1c(C)nc2ccccn12,2.9%,.,12µM*,7.6%,-4.3%
COc1ccc(S(=O)(=O)Nc2cc3c(cc2NCc2ccccc2)n(C)c(=O)n3C)cc1OC,.,3.55µM*,?,.,.
COC(=O)C1=C(C(=O)OC)[C@@H]2N(C)c3ccccc3[C@@]23C[C@@H](C(=O)OC)N(S(=O)(=O)c2ccc(C(F)(F)F)cc2)C3=N1,.,4.6%[9.22 µM],.,.,.
CC(C)SCCCCOc1ccc2ccccc2c1,?,22.1%,16.9µM*,?,2.7%
Cc1csc(NC(=O)CCc2c(C)nc3cc(-c4cccc(F)c4)nn3c2C)n1,-0.4%,-43.8%,6.3%,-6.7%,-10.6%
Cc1cccc(Nc2nnc(SC3CCOC3=O)s2)c1C (configuration not stated),-4.2%,0.7%,?,2.7%,-0.4%
CCN(CC)S(=O)(=O)c1ccc(NC(=O)CCc2c(C)nc3cc(-c4ccc(Cl)cc4)nn3c2C)cc1,.,-0.3%,?,.,.
Cc1ccc2c(nc3s/c(=C/c4cccs4)c(=O)n32)c1C,28.7%,?,1.9µM*,3.55µM*,16.4µM*
COc1ccccc1C(=O)Nc1ccc2oc(-c3cccc4c(Br)cccc34)nc2c1,.,1.2%,?,.,.
O=C(c1cc(-c2ccc(O)cc2)on1)N1CCCC1,0.447µM*,.,6.01µM*,0.398µM*,4.61µM*
CCCOc1cccc(C(=O)NC(=S)Nc2ccccc2)c1,?,12.6µM*,8.49µM*,?,?
CN(C)/N=C/C=C1\CC/C(=C\c2ccc(Br)cc2)C1=O,16.9%,1.0%,?,?,?
CCn1c2ccccc2c2cc(/C(C)=N/O)ccc21,-4.4%,-24.8%,-21.2%,-3.5%,0.7%
CC(/C=C/c1ccc(N(C)C)cc1)=N\N=C(/N)SC1CC(=O)N(c2ccc(C(=O)O)cc2)C1=O (configuration not stated),26.1%,?,1.07µM*,?,?
COc1ccc(Br)cc1C1CC(=O)C(C)C(c2cc(Br)ccc2OC)N1 (configuration not stated),-5.5%,.,-1.3%,-6.5%,-0.6%
CC(=O)Nc1nccc(-c2cc(-c3ccccc3)no2)n1,3.55µM*,.,?,2.24µM*,?
COc1cccc2c(=O)c3ccoc3n(C)c12,-0.5%,3.8%,-0.2%,-0.6%,5.6%
Cc1ccccc1CN1CCc2nc(Nc3ccc4c(c3)OCCO4)ncc2C1,.,.,13.5µM*,.,.
O=C(CSc1nnc(NC(=O)c2ccccc2Cl)s1)Nc1ccc2c(c1)oc1ccccc12,3.55µM*,35.5µM*,0.953µM*,?,?
COc1ccc(NC(=O)c2cn3c4c(ccc(Cl)c4c2=O)OC(C)C3)cc1OC (configuration not stated),.,.,-1.4%,.,.
COc1ccc([N+](=O)[O-])c(OC)c1C(=O)NC(=O)Nc1c(F)cc(F)cc1F,0.6%,.,-1.4%,2.2%,3.1%
O=C(Cc1ccccc1)NC1(Cc2ccc(O)cc2)CCCCC1,0.6%,0.9%,1.0%,-2.4%,-4.8%
CC(Oc1ccc2c(c1)oc(=O)c1ccccc12)C(=O)NC(Cc1c[nH]c2ccc(O)cc12)C(=O)O (configuration not stated),1.2%,.,26.9µM*,0.0%,5.5%
Cc1cccc(NC(=O)NC2CCCCCCC2)c1,1.58µM*,.,10.7µM*,3.55µM*,?
SMILES,NPC1 prom act,SMN2 splice enh,FLuc counter,Rab9 prom act,ELG1 genotoxic
CCOc1cc(/C=N/NC(=O)CNc2cccc(C)c2)ccc1OC(=O)c1ccccc1,9.6%,-17.1%,-3.8%,3.1%,-0.8%
COCC(C)n1c(C)cc(C(=O)COC(=O)c2n[nH]c3ccccc23)c1C (configuration not stated),1µM*,-8.8%,3.01µM*,0.631µM*,?
CCCOc1cccc(C(=O)Nc2ccc(Br)cc2F)c1,?,12.6µM*,2.69µM*,?,?
Cc1ccc(CNC(=O)C2CCCN(S(=O)(=O)N3CC(C)CC(C)C3)C2)cc1 (configuration not stated),3.5%,.,2.2%,-5.5%,0.6%
COc1cccc2oc(-c3ccco3)cc(=O)c12,?,15.8µM*,15.1µM*,?,?
COc1ccc(OCc2cc(C(=O)NC(C)c3csc(C)n3)no2)c(Cl)c1 (configuration not stated),?,.,13.5µM*,4.47µM*,7.2%[9.26 µM]
COc1ccc(-c2nc(Cn3c(SCc4ccc(C)cc4)nc4cccnc43)c(C)o2)cc1OC,.,.,6.01µM*,.,.
CCS(=O)(=O)N1CCCC(C(=O)NC2CCC(C)CC2)C1 (configuration not stated),20.6%,-7.5%,-2.9%,-3.3%,5.6%
